# Source: the supplement of paper PMC10849652
# The full data set covers some 7,900 targets. This sample favours those with a hit. About 0.6% of all pairs of compound and target were hits. Values without a mark were called inactive.
# Assays:
# Experiment in all cases: log2 fold change, soluble protein after heating vs DMSO (PISA); higher = thermal stabilisation; K562 cells, 10 uM, 30 min; active = over 0.2 and 3.5 SD of the protein, either way, in both replicates (recomputed)
# [1] = compound: CS(=O)(=O)c1ccc(-c2cnc(N)c(C(=O)Nc3ccccc3)n2)cc1
# Method in brief: (§1)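 Soluble protein was defined as the supernatant after 21,000xg for 90 min. It came from K562 cells at 2×10^6 cells/mL given 10 μM compound for 30 min, heated in aliquots for 3 min across 48°C-58°C, pooled, and extracted in PBS with 0.5% NP-40 at 4°C, and was quantified by TMTpro 16plex LC-MS/MS with equalised channel sums. Thermal stability against control samples, from duplicates, is reported as log2 fold change.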
# [2] = compound: C[C@@H](Oc1cc(-c2cnn(C3CCNCC3)c2)cnc1N)c1c(Cl)ccc(F)c1Cl [crizotinib]
# Method in brief: as §1
# [3] = compound: C[C@@H]1COCCN1C2=NC(=NC(=C2)C3(CC3)S(=O)(=O)C)C4=C5C=CNC5=CC=C4
# Method in brief: as §1
# [4] = compound: C[C@H](C1=CC=C(C=C1)C(=O)NC2=C3C=CNC3=NC=C2)N
# Method in brief: as §1
# [5] = compound: C[C@H](Nc1ncnc2nc[nH]c12)c1cc2cccc(Cl)c2c(=O)n1-c1ccccc1 [duvelisib]
# Method in brief: as §1
# [6] = compound: Cc1cc(Nc2cc(CN3CCOCC3)c3nc(C)c(Cc4ccc(Cl)cc4F)n3n2)n[nH]1 [gandotinib]
# Method in brief: as §1
# [7] = compound: Cc1cc(Nc2cc(N3CCN(C)CC3)nc(Sc3ccc(NC(=O)C4CC4)cc3)n2)n[nH]1 [tozasertib]
# Method in brief: as §1
# [8] = compound: Cc1cc(SCc2sc(-c3ccc(C(F)(F)F)cc3)nc2C)ccc1OCC(=O)O
# Method in brief: as §1
# [9] = compound: Cc1ccc(-n2nc(C(C)(C)C)cc2NC(=O)Nc2ccc(OCCN3CCOCC3)c3ccccc23)cc1 [doramapimod]
# Method in brief: as §1
# [10] = compound: Cc1ccc(C(=O)N(CCCN)[C@@H](c2nc3cc(Cl)ccc3c(=O)n2Cc2ccccc2)C(C)C)cc1 [ispinesib]
# Method in brief: as §1
# [11] = compound: Cc1ccc(NC(=O)c2ccc(CN3CC[C@H](N(C)C)C3)c(C(F)(F)F)c2)cc1Nc1nccc(-c2cncnc2)n1 [bafetinib]
# Method in brief: as §1
# [12] = compound: Cc1cccc(CC(=O)N2CCc3c2ccc(-c2cn(C)c4ncnc(N)c24)c3F)n1
# Method in brief: as §1
# [13] = compound: Cc1cn(-c2cc(NC(=O)c3ccc(C)c(Nc4nccc(-c5cccnc5)n4)c3)cc(C(F)(F)F)c2)cn1 [nilotinib]
# Method in brief: as §1
# [14] = compound: Cc1nc(Nc2n[nH]c3c2CN(C(=O)N[C@H](CN(C)C)c2ccccc2)C3(C)C)c2sccc2n1
# Method in brief: as §1
# [15] = compound: Cc1nc(Nc2ncc(C(=O)Nc3c(C)cccc3Cl)s2)cc(N2CCN(CCO)CC2)n1 [dasatinib]
# Method in brief: as §1
# [16] = compound: Cc1ncc(-c2ccnc(Nc3ccc(S(C)(=O)=O)cc3)n2)n1C(C)C
# Method in brief: as §1
# [17] = compound: Cn1cc(-c2ccc3c(c2)CCN3C(=O)Cc2cccc(C(F)(F)F)c2)c2c(N)ncnc21
# Method in brief: as §1
# [18] = compound: Cn1cc(-c2ccc3nnc(C(F)(F)c4ccc5ncccc5c4)n3n2)cn1
# Method in brief: as §1
# [19] = compound: Cn1cncc1[C@@](N)(c1ccc(Cl)cc1)c1ccc2c(c1)c(-c1cccc(Cl)c1)cc(=O)n2C [tipifarnib]
# Method in brief: as §1
# [20] = compound: FC(F)(F)c1ccc(/C=C/c2nc(COc3ccc(CCCCn4ccnn4)cc3)co2)cc1 [mubritinib]
# Method in brief: as §1
# Chain of UniProt Q96KP1 (Q96KP1 whole entry, looked up): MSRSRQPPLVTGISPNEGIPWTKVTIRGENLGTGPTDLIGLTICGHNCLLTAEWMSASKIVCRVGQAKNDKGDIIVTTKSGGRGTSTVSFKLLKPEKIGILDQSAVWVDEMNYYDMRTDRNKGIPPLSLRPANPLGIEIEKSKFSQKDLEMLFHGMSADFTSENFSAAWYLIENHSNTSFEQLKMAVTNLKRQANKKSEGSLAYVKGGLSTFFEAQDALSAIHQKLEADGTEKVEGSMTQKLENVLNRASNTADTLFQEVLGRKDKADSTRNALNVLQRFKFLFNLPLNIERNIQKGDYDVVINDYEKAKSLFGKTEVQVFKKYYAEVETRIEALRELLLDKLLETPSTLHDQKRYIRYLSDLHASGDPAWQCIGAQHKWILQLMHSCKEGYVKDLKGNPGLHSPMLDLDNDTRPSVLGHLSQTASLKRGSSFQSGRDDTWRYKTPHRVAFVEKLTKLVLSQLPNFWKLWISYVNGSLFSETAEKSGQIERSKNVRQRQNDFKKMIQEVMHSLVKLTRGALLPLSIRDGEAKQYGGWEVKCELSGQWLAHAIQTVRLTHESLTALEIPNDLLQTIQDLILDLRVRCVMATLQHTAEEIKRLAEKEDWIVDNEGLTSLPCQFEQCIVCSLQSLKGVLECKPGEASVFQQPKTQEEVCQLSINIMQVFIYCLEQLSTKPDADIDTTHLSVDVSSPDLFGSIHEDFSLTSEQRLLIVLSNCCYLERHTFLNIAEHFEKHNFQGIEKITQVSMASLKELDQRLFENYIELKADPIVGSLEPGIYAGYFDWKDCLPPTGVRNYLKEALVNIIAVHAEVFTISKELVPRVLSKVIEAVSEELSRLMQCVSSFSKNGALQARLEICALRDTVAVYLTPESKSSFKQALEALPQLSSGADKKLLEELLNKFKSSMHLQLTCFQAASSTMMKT
# Chain of UniProt Q9NQI0 (Q9NQI0 whole entry, looked up): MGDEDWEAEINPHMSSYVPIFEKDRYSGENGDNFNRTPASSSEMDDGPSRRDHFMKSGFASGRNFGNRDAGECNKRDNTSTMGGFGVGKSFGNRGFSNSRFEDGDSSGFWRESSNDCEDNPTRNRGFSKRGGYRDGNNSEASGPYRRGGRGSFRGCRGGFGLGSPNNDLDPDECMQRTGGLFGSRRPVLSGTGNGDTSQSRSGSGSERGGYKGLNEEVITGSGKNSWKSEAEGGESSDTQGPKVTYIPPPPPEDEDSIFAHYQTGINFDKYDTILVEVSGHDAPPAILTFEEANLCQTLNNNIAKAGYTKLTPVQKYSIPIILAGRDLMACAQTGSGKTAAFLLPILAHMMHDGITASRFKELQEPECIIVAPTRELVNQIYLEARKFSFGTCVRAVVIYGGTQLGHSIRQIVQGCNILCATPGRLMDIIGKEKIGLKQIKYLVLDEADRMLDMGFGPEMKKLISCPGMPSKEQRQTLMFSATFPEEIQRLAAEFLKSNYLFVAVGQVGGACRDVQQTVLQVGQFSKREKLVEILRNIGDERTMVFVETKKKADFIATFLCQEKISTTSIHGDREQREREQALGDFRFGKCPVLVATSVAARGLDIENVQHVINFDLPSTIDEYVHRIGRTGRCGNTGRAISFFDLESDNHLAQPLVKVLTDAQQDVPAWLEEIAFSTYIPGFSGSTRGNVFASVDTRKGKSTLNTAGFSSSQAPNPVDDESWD
# Chain of UniProt O94905 (O94905 whole entry, looked up): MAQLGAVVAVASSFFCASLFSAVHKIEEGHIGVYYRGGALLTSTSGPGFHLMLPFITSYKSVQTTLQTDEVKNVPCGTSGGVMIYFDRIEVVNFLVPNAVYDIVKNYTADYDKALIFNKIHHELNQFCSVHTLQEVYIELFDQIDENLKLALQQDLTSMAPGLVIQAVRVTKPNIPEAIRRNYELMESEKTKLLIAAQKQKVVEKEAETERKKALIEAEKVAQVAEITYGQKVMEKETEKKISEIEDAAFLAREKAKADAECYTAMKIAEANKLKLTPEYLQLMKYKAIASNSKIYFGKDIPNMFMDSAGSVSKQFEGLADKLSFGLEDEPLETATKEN
# Chain of UniProt P35222 (P35222 whole entry, looked up): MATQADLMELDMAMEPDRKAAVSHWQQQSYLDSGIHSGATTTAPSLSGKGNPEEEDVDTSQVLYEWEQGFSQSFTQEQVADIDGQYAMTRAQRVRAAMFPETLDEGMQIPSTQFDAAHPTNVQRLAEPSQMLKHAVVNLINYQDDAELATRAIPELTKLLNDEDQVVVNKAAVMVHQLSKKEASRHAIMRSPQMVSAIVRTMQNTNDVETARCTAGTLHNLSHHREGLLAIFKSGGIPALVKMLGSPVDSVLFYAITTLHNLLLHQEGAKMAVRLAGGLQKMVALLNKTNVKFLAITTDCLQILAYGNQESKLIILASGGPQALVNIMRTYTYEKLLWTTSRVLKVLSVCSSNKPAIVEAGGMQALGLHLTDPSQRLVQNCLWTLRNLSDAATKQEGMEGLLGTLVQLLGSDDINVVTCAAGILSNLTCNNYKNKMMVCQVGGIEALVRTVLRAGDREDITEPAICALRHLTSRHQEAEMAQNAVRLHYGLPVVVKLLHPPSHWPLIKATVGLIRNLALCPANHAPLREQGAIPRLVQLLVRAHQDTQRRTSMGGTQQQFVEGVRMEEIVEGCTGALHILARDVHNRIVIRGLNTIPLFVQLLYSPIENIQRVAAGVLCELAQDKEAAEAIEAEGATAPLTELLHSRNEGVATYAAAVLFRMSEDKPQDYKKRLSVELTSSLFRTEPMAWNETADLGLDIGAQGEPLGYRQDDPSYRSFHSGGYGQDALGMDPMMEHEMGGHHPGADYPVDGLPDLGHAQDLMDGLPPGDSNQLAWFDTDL
# Chain of UniProt Q9NX74 (Q9NX74 whole entry, looked up): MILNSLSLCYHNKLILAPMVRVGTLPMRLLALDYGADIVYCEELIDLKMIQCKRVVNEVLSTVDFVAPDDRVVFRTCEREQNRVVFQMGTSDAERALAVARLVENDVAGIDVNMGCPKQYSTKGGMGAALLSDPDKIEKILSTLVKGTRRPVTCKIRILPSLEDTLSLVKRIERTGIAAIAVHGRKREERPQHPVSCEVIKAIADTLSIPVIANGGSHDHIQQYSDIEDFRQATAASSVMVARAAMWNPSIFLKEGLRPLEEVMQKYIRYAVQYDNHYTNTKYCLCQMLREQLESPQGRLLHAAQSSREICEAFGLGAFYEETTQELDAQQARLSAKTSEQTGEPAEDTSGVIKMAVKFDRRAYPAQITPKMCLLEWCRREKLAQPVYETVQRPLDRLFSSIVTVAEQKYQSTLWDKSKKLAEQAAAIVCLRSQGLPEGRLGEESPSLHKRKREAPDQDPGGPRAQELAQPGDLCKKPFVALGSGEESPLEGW
# Chain of UniProt Q6IAN0 (Q6IAN0 whole entry, looked up): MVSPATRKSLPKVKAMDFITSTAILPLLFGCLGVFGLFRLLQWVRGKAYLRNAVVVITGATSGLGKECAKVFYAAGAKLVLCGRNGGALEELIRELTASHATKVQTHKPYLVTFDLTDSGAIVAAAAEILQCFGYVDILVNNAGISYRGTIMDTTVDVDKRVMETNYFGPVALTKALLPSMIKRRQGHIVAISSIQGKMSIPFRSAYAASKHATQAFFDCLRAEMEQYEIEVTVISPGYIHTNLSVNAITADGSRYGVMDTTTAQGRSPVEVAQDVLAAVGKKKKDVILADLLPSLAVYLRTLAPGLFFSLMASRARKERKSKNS
# Chain of UniProt P06730 (P06730 whole entry, looked up): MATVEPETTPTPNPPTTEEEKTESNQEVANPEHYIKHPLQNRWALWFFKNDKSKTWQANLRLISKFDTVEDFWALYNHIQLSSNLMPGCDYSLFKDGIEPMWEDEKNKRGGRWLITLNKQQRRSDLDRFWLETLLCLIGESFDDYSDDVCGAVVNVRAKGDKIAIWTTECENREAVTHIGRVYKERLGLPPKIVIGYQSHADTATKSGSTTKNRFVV
# Chain of UniProt Q9BSJ8 (Q9BSJ8 whole entry, looked up): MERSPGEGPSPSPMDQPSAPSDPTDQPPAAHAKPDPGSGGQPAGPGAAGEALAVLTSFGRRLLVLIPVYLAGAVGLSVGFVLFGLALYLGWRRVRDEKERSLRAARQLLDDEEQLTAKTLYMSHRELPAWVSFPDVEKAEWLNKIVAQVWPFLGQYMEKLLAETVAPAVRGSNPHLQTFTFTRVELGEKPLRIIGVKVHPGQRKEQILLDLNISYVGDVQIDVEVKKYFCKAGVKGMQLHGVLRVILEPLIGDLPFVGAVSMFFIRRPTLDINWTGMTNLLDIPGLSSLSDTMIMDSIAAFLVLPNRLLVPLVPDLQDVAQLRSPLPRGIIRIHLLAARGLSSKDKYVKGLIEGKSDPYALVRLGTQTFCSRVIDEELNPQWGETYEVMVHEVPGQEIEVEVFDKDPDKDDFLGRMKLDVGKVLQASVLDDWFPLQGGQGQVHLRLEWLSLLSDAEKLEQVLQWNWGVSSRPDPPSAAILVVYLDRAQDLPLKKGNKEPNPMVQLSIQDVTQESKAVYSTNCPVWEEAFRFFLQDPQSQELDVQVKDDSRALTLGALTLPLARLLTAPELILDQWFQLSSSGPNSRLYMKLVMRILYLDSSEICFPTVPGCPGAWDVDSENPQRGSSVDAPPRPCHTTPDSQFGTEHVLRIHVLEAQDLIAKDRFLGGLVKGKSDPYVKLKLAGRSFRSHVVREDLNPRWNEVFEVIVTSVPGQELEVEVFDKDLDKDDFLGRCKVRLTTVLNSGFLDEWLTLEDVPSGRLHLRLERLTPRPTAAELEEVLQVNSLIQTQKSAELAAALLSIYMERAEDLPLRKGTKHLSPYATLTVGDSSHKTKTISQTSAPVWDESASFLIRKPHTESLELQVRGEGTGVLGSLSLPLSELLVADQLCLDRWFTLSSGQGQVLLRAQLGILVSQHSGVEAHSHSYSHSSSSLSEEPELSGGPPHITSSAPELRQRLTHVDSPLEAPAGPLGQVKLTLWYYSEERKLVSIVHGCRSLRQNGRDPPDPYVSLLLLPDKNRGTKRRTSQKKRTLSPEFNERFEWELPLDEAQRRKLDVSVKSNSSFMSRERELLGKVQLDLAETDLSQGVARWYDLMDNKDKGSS
Target,log2 fold change [1],log2 fold change [2],log2 fold change [3],log2 fold change [4],log2 fold change [5],log2 fold change [6],log2 fold change [7],log2 fold change [8],log2 fold change [9],log2 fold change [10],log2 fold change [11],log2 fold change [12],log2 fold change [13],log2 fold change [14],log2 fold change [15],log2 fold change [16],log2 fold change [17],log2 fold change [18],log2 fold change [19],log2 fold change [20]
EIF4E isoform 2 (UniProt P06730),0.198,0.165,0.4 (active),-0.099,0.143,-0.006,0.003,-0.02,-0.045,0.159,0.012,0.05,0.199,-0.072,0.013,0.272,0.125,0.082,-0.029,0.045
ESYT1 isoform 2 (UniProt Q9BSJ8),0.021,-0.134,-0.076,0.069,0.014,0.024,-0.017,0.11,0.083,-0.265,0.112,0.137,-0.088,-0.208,-0.147,0.022,-0.059,-0.06,0.007,-0.092
EXOC2 (UniProt Q96KP1),0.006,-0.308,-0.112,0.101,-0.081,0.009,0.017,0.119,0.06,-0.394 (active),0.021,-0.089,-0.002,-0.135,-0.301,0.028,-0.011,-0.081,-0.066,0.035
DDX4 (UniProt Q9NQI0),0,0.018,0.013,0.544,0.265,0.112,-0.042,-0.232,-0.021,-0.529,0.244,-0.511,-0.172,-0.187,0.107,-0.068,-0.217,0.052,0.268,-0.484
DUS2 (UniProt Q9NX74),-0.017,0.048,0.084,0.045,0.012,0.036,-0.013,0.062,-0.006,0.097,-0.017,-0.025,-0.243,-0.032,-0.07,0.014,-0.072,0.01,0.094,0.045
DHRS7B (UniProt Q6IAN0),0.066,0.194,0.003,-0.08,0.097,-0.232,0.033,0.105,-0.006,0.367 (active),0.001,0.213,0.114,0.01,-0.066,0.056,0.047,-0.113,0.008,-0.023
ERLIN2 (UniProt O94905),-0.017,-0.034,-0.167,0.068,-0.032,-0.044,0.009,0.155,0.057,-0.251 (active),0.039,0.032,-0.107,0.012,-0.023,0.023,-0.104,0,0.024,-0.049
CTNNB1 (UniProt P35222),0.666 (active),0.024,-0.087,-0.102,0.086,0.336,0.03,-0.024,0.047,0.078,0.026,0.057,-0.056,0.205,-0.149,0.858 (active),-0.004,-0.021,-0.115,0.076
